From PubChem
BAZ2B inh: BAZ2B (human) inhibition; actives 4.4% (n = 360,000); AlphaScreen BAZ2B-H3K14Ac peptide displacement; Q9UIF8; Potency, µM (highest dose often 114 µM), for the others: at the highest dose activity change, negative = inhibition, actives largely listed as inhibitors; AID 504333; note: potency is the fitted concentration of half-maximal effect; % is set by controls: 0 for no effect and ±100 for the full control effect; nearly all actives have a fitted effect of over 60% in size
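AlphaScreen luminescence quantifies BAZ2B engagement of H3K14Ac peptide; the protein and biotinylated peptide are both at 50 nM final, buffer PBS pH 7.4 with 0.01% Tween-20, all steps at room temperature.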
PLK1 PBD block: inhibitors of human PLK1 polo-box domain binding. actives 2.8% (n = 360,000). P53350. Plk1 PBD binding of FITC phosphopeptide, fluorescence polarization. Potency, µM, for inactives: max response, negative = inhibition, usual class: inhibitors; note: potency is the fitted concentration of half-maximal effect; series mostly up to about 57 µM; % is set by controls: 0 for no effect and ±100 for the full control effect; nearly all actives have a fitted effect of over 65% in size
HP1b chromo inh: blocks HP1-beta chromodomain binding to methylated histone tails. P83916. AlphaScreen HP1-beta / biotin-H3K9me3 peptide binding. Potency, µM (top dose mostly 114 µM), inactives show at the highest dose activity change, negative = inhibition, most hits filed as inhibitors. actives 0.56% (n = 390,000). AID 540317; note: potency is the fitted concentration of half-maximal effect; nearly all actives have a fitted effect of over 70% in size
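HP1-beta protein (50 nM final) preincubated 30 min at room temperature with biotinylated H3(1-18)K9me3 peptide (50 nM) in PBS pH 7.4, 0.01% Tween-20, then compound added for 30 min. AlphaScreen streptavidin donor/nickel chelate acceptor beads (10 ug/mL final), 30 min dark, luminescence read.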
JMJD2A Tudor inh: inhibitors of human JMJD2A Tudor domain; AlphaScreen JMJD2A-Tudor / H3K4me3 peptide binding; Potency, µM (top dose mostly 114 µM), without a hit: at the highest dose activity change, negative = inhibition, hits mostly inhibitors; actives 4.4% (n = 390,000); note: potency is the fitted concentration of half-maximal effect; % is set by controls: 0 for no effect and ±100 for the full control effect; nearly all actives have a fitted effect of over 50% in size
PI5P4Ka inh: inhibitors of human PI5P4K alpha; PI5P4Kalpha enzyme, ADP-Glo luminescence, 60 min; active compounds read low; max response, %; actives 1.2% (n = 330,000); AID 652105; active = max response of -50% or lower; inconclusive = between -30% and -50%; inactive = -30% or higher; note: value at the top dose of about 77 µM; % is set by controls: 0 for no effect and ±100 for the full control effect
Target sequence (P48426 whole entry, looked up): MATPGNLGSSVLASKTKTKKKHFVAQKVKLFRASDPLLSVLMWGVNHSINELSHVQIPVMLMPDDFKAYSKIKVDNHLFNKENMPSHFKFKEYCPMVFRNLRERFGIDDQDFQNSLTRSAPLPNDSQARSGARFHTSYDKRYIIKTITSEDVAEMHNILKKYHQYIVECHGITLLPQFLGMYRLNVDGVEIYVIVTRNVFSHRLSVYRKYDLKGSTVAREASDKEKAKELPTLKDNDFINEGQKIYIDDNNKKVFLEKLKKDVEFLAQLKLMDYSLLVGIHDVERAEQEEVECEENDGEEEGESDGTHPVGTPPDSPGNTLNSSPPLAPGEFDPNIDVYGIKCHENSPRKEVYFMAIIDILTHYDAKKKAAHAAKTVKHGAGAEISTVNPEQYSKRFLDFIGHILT
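Enzyme plus substrate dispensed, test compounds pinned in, then ATP (5 microM final) added. After 60 min at RT, ADP-Glo reagent 1 for 45 min and reagent 2 for 30 min preceded luminescence imaging.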
G9a inh: inhibitors of human histone lysine methyltransferase G9a; Q96KQ7; G9a H3K9 monomethylation, AlphaScreen, 2 h; Potency, µM (highest dose often 102 µM), without a hit: at the top dose activity, negative = inhibition, hits mostly inhibitors; actives 8.8% (n = 350,000); note: potency is the fitted concentration of half-maximal effect; % is set by controls: 0 for no effect and ±100 for the full control effect; nearly all actives have a fitted effect of over 75% in size
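Readings reflect AlphaScreen signal from monomethyl-H3K9 antibody detection. HMT at 20 nM; substrate b-H3K9 500 nM; cofactor SAM 20 uM; 2 h RT reaction; compounds tested as titrations in qHTS with 15 min preincubation.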
The depositor's hits bear a star; ? = inconclusive; / = not tested or not shown; [ ] = dose if it differs, or a comment. A selection: hits, their analogues and other compounds. The true share with any hit is near 12%. Unless noted, calls come from the whole dose curve; as a rule, active = well fitted curve in the direction sought with a large enough effect; inconclusive = small, poorly fitted or top-dose-only effect, or another doubt; inactive = no such curve, though single readings can be large; an effect the other way counts as inactive or inconclusive.

SMILES	BAZ2B inh	PLK1 PBD block	HP1b chromo inh	JMJD2A Tudor inh	PI5P4Ka inh	G9a inh
CN(Cc1ccco1)c1nc(-c2cccnc2)nc2ccccc12	/	/	/	/	/	-1%[0.501 µM]
Cc1[nH]c2ccccc2c1/C=N/NC(=O)Nc1ccccc1	-13%	-2%	55%	-7%	2	1%
O=c1[nH]c(CN2CCN(c3ccc([N+](=O)[O-])cc3)CC2)nc2ccsc12	?	-11%	5%	?	-14	8%[59 µM]
FC(F)(F)c1ccccc1NC(=S)Nc1ccccc1	-2%	-20%	38%	-1%	3	50µM*
Cc1ccc(S(=O)(=O)N2CCN(CC(=O)N/N=C/C=C/c3ccccc3)CC2)cc1	-11%	3%	31%	-10%	0	19%[59 µM]
CCCn1nnnc1NC(=O)COc1ccc(Br)cc1	79µM*	-4%	40%	?	-8	-8%
COc1ccc(-n2c(=O)cnc3cnc(N4CCN(C)CC4)nc32)cc1	/	/	/	/	/	4%[0.501 µM]
CCCCCOC(=O)CSc1nc2c(c(=O)[nH]c(=O)n2C)n1Cc1ccc(Cl)cc1	3%	?	9%	-15%	-1	40µM*
COc1cc(C2Nc3ccccc3-c3nnc(SCc4ccc(C)cc4)nc3O2)cc(OC)c1O (centres undefined)	?	/	13%	?	/	7.1µM*
O=S(=O)(Nc1ncnc2sc3c(c12)CCC3)c1cc(F)ccc1F	-8%	-2%	41%	4%	1	/
COc1ccc(CCC(=O)N2CCN(c3ccc(OC)cc3)CC2)cc1	?	-2%	-5%	-35%	10	?
O=[N+]([O-])c1cccc(-c2ccc3nnc(SCc4ccccn4)n3n2)c1	-12%	24µM*	-9%	-2%[11.4 µM]	1	10%
O=Nc1c(O)[nH]c2ccc(Cl)c(Cl)c12	/	-6%	-3%[57 µM]	-21%	-16	/
COc1ccc(C2C(C(=O)c3ccc(C)o3)=C(O)C(=O)N2Cc2cccnc2)cc1OC (centres undefined)	-26%	-13%	25%[57 µM]	20µM*	-1	50µM*
CC(C)C(=O)Nc1ccccc1-c1nc2ccccc2[nH]c1=O	-19%	-3%	19%	-14%	1	?
Cc1ccc(-c2ccc(/C=C3\C(=O)ON=C3c3ccccc3)o2)c([N+](=O)[O-])c1	10µM*	1.7µM*	-55%	22µM*	/	27%[0.501 µM]
CCOC(=O)c1c(C)n(-c2ccccc2)c2ccc(OC(=O)c3ccccc3NC(=O)C(C)(C)C)cc12	-17%	/	12%	-20%	/	-35%[59 µM]
O=[N+]([O-])c1c(Nc2ccccn2)cc(Cl)c2nonc12	?	-97%	?	?	?	0.71µM*
CCOC(=O)c1c(C)nn(-c2ccc(NC(=O)/C=C/C(=O)O)cc2)c1C	-5%	3%	52%	-6%	-21	?
CCc1ccc2oc(C(=O)NCCc3ccc(OC)c(OC)c3)cc(=O)c2c1	-4%	/	36%	-11%	/	-4%[59 µM]
C/C(CC(=O)Nc1ccc2c(c1)OCCO2)=N\NC(=O)COc1ccc(Cl)c(C)c1	?	-15%	29%	-28%	6	1%
O=C(COc1ccc([N+](=O)[O-])cc1)Nc1nnc(-c2cccnc2)s1	?	-13%	12%	?	-66*	?
COc1cc2cc(CN(Cc3nnnn3Cc3ccco3)C3CCCCC3)c(=O)[nH]c2cc1OC	-10%	?	-16%	?	-20	40µM*
COCc1c(Br)c(C)nc2sc3c(=O)[nH]nnc3c12	56µM*	?	29%	-14%	-19	35µM*
